Measured values taken from ChEMBL document CHEMBL4513216, “Probing the Open Global Health Chemical Diversity Library for Multistage-Active Starting Points for Next-Generation Antimalarials” (ACS Infect Dis, 2020).
Screen size: about 69,000 compounds; about 8,600 (12%) showed an effect of 50% or more. The list comes from a sample in which strong results are over-represented; it also holds similar structures and randomly drawn compounds.

Test system: Plasmodium berghei
Experiment: Screen against P. berghei liver stage (PbLuc), transformed with Luciferase, at 10uM
Assay type: functional, HepG2
Conditions: tested at 10 uM

SMILES	INHIBITION [%]
CC(=O)N[C@@H]1CN(C(=O)c2csc(C(C)C)n2)C[C@H]1C(C)C	9.87
CCN(CC)C(=O)Cn1cc(C(=O)NCCCc2scnc2C)nn1	56.3
COc1ccc2c(c1)CC(NCc1cccc(CO)c1)CC2 (stereo not drawn)	47.1
COc1ccc(C2=CCN(C(=O)CN(C)S(C)(=O)=O)CC2)cc1	-11.4
Cc1cc(CNC(=O)NCc2ccccc2N2CCOCC2)no1	52.4
O=C1CC2(CCN(Cc3ccc4cccc(O)c4n3)CC2)CN1	58.6
COC(CNC(=O)C1CCCC1)c1ccc(C)s1 (stereo not drawn)	24.7
Cc1ccc(OC2CCN(S(=O)(=O)N(C)C)CC2)nc1	35.4
CC(=O)NCCNC(=O)c1cc(C)ccc1SC1CCCC1	49.9
O=C(C1CC1)N1CCC(Nc2nc(O)cc(-c3ccsc3)n2)CC1	-5.78
O=C(c1cnoc1)N1CCC[C@]2(C[C@@H](OCc3ccccn3)CO2)C1	8.47
CN(C)c1ncccc1CNC(=O)NCCN(C)C1CCCC1	28.8
O=C(c1cc(C2CC2)[nH]n1)N1CCN(Cc2ccc(Cl)cc2)CC1	74.7
Cc1cc(C(F)(F)F)nn1CC(C)C(=O)Nc1cccnc1 (stereo not drawn)	15.1
COCC1CN(Cc2c(C)noc2C)Cc2ccnn2C1 (stereo not drawn)	15.9
CC(C)n1cc(CN(Cc2ccsc2)CC2CCCO2)cn1 (stereo not drawn)	12.9
Cc1ccc(S(=O)(=O)N(C)c2ccsc2C(=O)NCC(C)C)cc1	28.4
COc1c(C2CCCN2C(=O)c2ccc(N(C)C)nn2)c(C)nn1C (stereo not drawn)	-57.4
CCS(=O)(=O)N1C[C@@H](c2cc(O)nc(C)n2)[C@H](c2ccccc2F)C1	3.69
Cn1cc(S(=O)(=O)N2CCCC2Cn2ccnc2)cn1 (stereo not drawn)	34.4
Cc1cn2c(=O)c(-c3ccnc(NC4CCOCC4)n3)cnc2s1	-9.27
CC(C)CCN1CCC2(CNS(=O)(=O)c3cccnc3O2)C1 (stereo not drawn)	67.3
COc1cccc2c1CCN(C(=O)NCc1nnc3ccccn13)C2	-102
CCc1nccn1CC(=O)Nc1cccc(C(=O)OC)c1	-10.9
O=c1c2ccc(Cl)cc2ncn1CCCN1CCCCC1CO (stereo not drawn)	22.9
Cc1cnn(CC2CN(Cc3nc4ccccc4c(=O)[nH]3)CCO2)c1 (stereo not drawn)	29.4

SMILES	INHIBITION [%]
Cc1ccc(NC2CCN(C(=O)c3n[nH]c4ccccc34)CC2)nn1	11
CCOCC1CN(S(=O)(=O)N(C)C)Cc2cnn(CC3CC3)c21 (stereo not drawn)	-57.7
O=C1CCC2(CCC(NC3CCOC3)CC2)N1Cc1ccccc1 (stereo not drawn)	-17.1
CC(C)CCn1cc(C(C(=O)O)N2CCCN(C3CCCC3)CC2)cn1 (stereo not drawn)	33.9
CN(C)CCN1CC2(CCCN(c3ncc(Cl)cc3F)C2)CCC1=O (stereo not drawn)	37.7
CCS(=O)(=O)c1ccc(N2CCC(NC(C)=O)CC2)cc1	19.7
CC(NC(=O)NCCCN(C(C)C)S(C)(=O)=O)c1ccncc1 (stereo not drawn)	-11.4
CCC(CNC(=O)c1cc(OC)ccc1Br)N1CCc2ccccc2C1 (stereo not drawn)	33.5
CCn1c(C2CCN(C(=O)c3cc(Cl)no3)CC2)nn(C)c1=O	-34.7
CC(C)N1CCOC(c2cc(CCO)[nH]n2)C1 (stereo not drawn)	29.21
O=C(Nc1ccc(CCN2CCOCC2)cc1)C1CCC1	26.25
CC(=O)N(Cc1ccc(NCc2cnn(C(C)(C)C)c2)cc1)C(C)C	38.5
Cc1ccc(SCCCNC(=O)c2cn(C3CCC(N)CC3)nn2)cc1 (stereo not drawn)	-164
CC(C)n1cc(CN2CCCN(C(=O)c3ccco3)CC2)cn1	25.1
O=C(C1=CCCCC1)N1CCC2(CC1)COC(COc1ccccn1)C2 (stereo not drawn)	3.41
CN1C(=O)CC[C@@H]2[C@H]1CCN2S(=O)(=O)Cc1ccccc1	61.5
CS(=O)(=O)c1cc(Cl)cnc1C1CCN(C(=O)C2CCCO2)CC1 (stereo not drawn)	12.75
CCN(C)CC(C)Cn1cnc(-c2ccccc2)c1C (stereo not drawn)	-107
Cc1ccc(-c2noc(C(C)NS(C)(=O)=O)n2)cc1 (stereo not drawn)	1.8
CC(C)NC(=O)c1nc(Cn2c(C(F)F)nc3ccccc32)no1	62.4
Cc1ccc(C(=O)NS(=O)(=O)c2cc(F)ccc2F)c(=O)[nH]1	-1.14
O=C(NCc1ccc(C(=O)N2CCCC2)cc1)c1cn2c(n1)CNCC2	16.1
CCN(CC)CCNc1ncc(-c2cc(C)no2)c(-c2ccoc2C)n1	33.5
COCC1CN(Cc2cccc(C#N)c2)Cc2nccn2C1 (stereo not drawn)	25.1
CC(C)(C)c1noc(-c2ccnc(-n3cnc(C(=O)O)c3)c2)n1	-6.73
CCN1CC2(CC1=O)CN(C(=O)C(C)C)CCN(S(=O)(=O)CC)C2 (stereo not drawn)	52.3

SMILES	INHIBITION [%]
O=C(c1ccc(F)c(F)c1)N1CCC(Cn2cc(CO)nn2)CC1	33.4
CC(C)C[C@H](Nc1nc(C2CCCC2)nc2c1cnn2C)C(N)=O	61
O=C(c1ccc(-c2ccc(O)nc2)s1)N1CCSCC1	3.295
Cc1noc([C@@H]2C[C@H](NC(=O)NC(C)C)CN2C)n1	50.2
CCN(CC1CN(Cc2cccnc2)CCO1)c1cccnn1 (stereo not drawn)	48.3
CC(C)N(C)S(=O)(=O)c1ccc2c(c1)CCN(C(=O)c1cnccn1)C2	28.8
N#Cc1cnn(-c2ccc(C(=O)Nc3ccccn3)cc2)c1N	28.7
Cc1cc(CNC2CCCN(Cc3noc(C4CC4)n3)C2)on1 (stereo not drawn)	46.2
O=C(CCN1CCCCCC1c1ccco1)N1CCOCC1 (stereo not drawn)	19.5
CC(C)C[C@H](NC(=O)N1CCC(Cc2ccccc2)CC1)C(=O)O	43.4
NC1(C(=O)NCC2CCCN(Cc3ccccc3F)C2)CCCC1 (stereo not drawn)	42.4
CCc1nnc2n1CCN(C(=O)c1ccc3[nH]nnc3c1)C2	-1.85
COc1cc(CNCCn2cc(C)cn2)cc2c1OCCO2	17.8
CCN1CCC(N2CCN(C)C3(CCC(=O)N(CCOC)CC3)C2)CC1 (stereo not drawn)	7.92
O=C(c1ccc(=O)[nH]n1)N1CCC(CN2CCOCC2)CC1	-40.5
CCCN1CCC(NC(=O)c2csc(C)c2-c2ccc(C)cc2)CC1	1.56
COc1ccccc1CC(=O)N1CCCC(n2nc(C)cc2C)C1 (stereo not drawn)	27.1
Cc1nccn1-c1cc(CNC(=O)CC2CCCO2)ccn1 (stereo not drawn)	30.6
COc1ccc(C[C@H]2CN(C(=O)CN(C)C)CC[C@H]2OC)cc1	41.6
CC(C)=CCN1CCN(Cc2cccc(C)n2)CC1CCO (stereo not drawn)	67.4
Cc1nc(CN2CCN(C(=O)CC(C)(C)c3ccccc3)CC2)no1	-73.6
CC1(C)CNC(=O)c2nc(-c3ccccc3)[nH]c2C1	18.8
CCS(=O)(=O)NC(CCSC)C(=O)Nc1ccc(F)cc1 (stereo not drawn)	38
COc1ccc2c(c1)ncn2C[C@]1(O)CCCN2CCCC[C@@H]21	58.5
CCc1nnc2n1CCN(C(=O)c1nc(-c3ccco3)sc1C)C2	21.5
O=C1CC(NS(=O)(=O)c2ccc(Cl)cc2)CN1 (stereo not drawn)	45.5

SMILES	INHIBITION [%]
O=C(Nc1ccccn1)NC1CCN(c2ccccc2OC(F)F)C1 (stereo not drawn)	67.8
c1ccc2c(c1)N(CC1CCOC1)CC21CCN(c2cnccn2)CC1 (stereo not drawn)	84.7
CCOc1ncccc1NC(=O)N1CCN(CC(=O)NC)CC1	-22.91
Cc1nc(C(C)(C)NC(=O)Nc2ccc(C#N)cc2)no1	79.2
CC(C)CCN1CCC2(CCCN(c3nncs3)C2)C1 (stereo not drawn)	4.1
COCC(=O)N1CCOC2(CCCN(c3cnccn3)C2)C1 (stereo not drawn)	52.3
COC(=O)CCCn1ccnc1-c1ccc(OC)c(F)c1F	43.9
O=C(NCc1cc2ccccc2[nH]1)C1CCCN(C(=O)N2CCCC2)C1 (stereo not drawn)	3.87
CN(C)CCN1CCOCC12CCN(C(=O)C1CC1)CC2	6.55
COC(=O)C1CCN(C(=O)Cn2nc(C)nc2-c2ccccc2)CC1	-3.48
N#Cc1cccnc1N1CCN(C(=O)c2cccs2)CC1	9.16
CCN(CC)C(=O)CN(C)CCn1nc2ccccn2c1=O	-79.8
Cc1ccc(C(=O)N2CCc3ccc(=O)n(CCN(C)C)c3CC2)o1	-17.2
CC(=O)Nn1c(C)cc(CN2CCCN(Cc3ccncc3)CC2)c1C	20.4
Cc1cc(N2CCC(CO)(CC3CCCCO3)CC2)nc2ccccc12 (stereo not drawn)	53
c1nc(CCC2CCCCN2)cc(N2CCCC2)n1 (stereo not drawn)	32.8
Cc1ccc(C(=O)N2CC(c3cccnc3)C2)cc1N1CCNC1=O	56.7
CC(C)(C)CC(=O)NCC(=O)Nc1ccn(CCCn2ccnc2)n1	23.1
CC(CN1CCOCC1)NC(=O)N1CCN(S(C)(=O)=O)CC1 (stereo not drawn)	-34.4
CC(C)c1noc(-c2ccc(-n3cnc(C(=O)O)c3)nc2)n1	2.49
CCS(=O)(=O)N1CCCC(Cc2cnccn2)C1 (stereo not drawn)	56
CCNC(=O)NC(=O)CSC(C)c1ccccc1F (stereo not drawn)	-32.3
CCc1ccc(C2CC(=O)Nc3cc(NS(C)(=O)=O)ccc32)o1 (stereo not drawn)	85.3
CCN1CCN(CCNc2nc3ccc(C)cc3c(=O)n2C)CC1	71.7
COc1cccc(CN2CCC3(CCN(c4ncc(F)cn4)CC3)C2)c1	46.7
